# In PubChem BioAssay AID1465 (SRMLSC, 2008):
# Among all 220,000 compounds or so, about 160 (0.073%) were called active. These entries were drawn from the full list. Measured potencies and affinities stand elsewhere. Unmarked numbers belong to inactive results.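 Rule for the calls: active = fold induction of absorbance versus untreated yeast above a set limit, then at least 30% activation at any dose in follow-up; inconclusive = repeats straddling the limit, or above it without dose testing; inactive = fold induction below the set limit.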
# Assay: enhancers of respiration in Yfh1-depleted yeast, dose response, Friedreich's ataxia, plus single-dose screen (AID 1465)
# Conditions: S. cerevisiae Yfh1-off respiration, WST-1 reduction, 72 h; at 50 µM; hits give high values
row,Compound,fold induction
1,CCOC(=O)C1=C(Cc2ccc(C)cc2)C(=O)c2ccccc2C1=O,1.29
2,CCOC(=O)C1=C(Cc2ccc(Cl)cc2)C(=O)c2ccccc2C1=O,1.27
3,CCNS(=O)(=O)c1ccc(NC(=O)Nc2ccccc2OC)cc1,1.1
4,Cc1nc2c(C)cccn2c1/C(O)=C1\C(=O)C(=O)N(CCN(C)C)C1c1ccncc1 (stereo not drawn),1.11
5,Oc1ccc(CN2CCCCC2)c2cccnc12,0.69
6,Oc1ccc(CN2CCN(c3ccccc3)CC2)c2cccnc12,0.91
7,COc1ccccc1N1CCN(Cc2cc(Br)c(O)c3ncccc23)CC1,0.74
8,Oc1ccc(CN2CCN(Cc3ccccc3)CC2)c2cccnc12,1.36
9,CCOc1ccc(C(=O)NCC(=O)OCc2c(F)cccc2Cl)cc1,1.18
10,CCNC(=S)N(Cc1ccc(OC)cc1)C1CC(=O)N(c2ccc(OCC)cc2)C1=O (stereo not drawn),0.92
11,NC(=S)Nc1ccccc1Br,1
12,Cc1ccc(/C=N/NC(=O)CN2CCN(Cc3ccccc3Cl)CC2)o1,0.97
13,COC(=O)C(=NNc1c(C)n(C)n(-c2ccccc2)c1=O)C(=O)OC,1
14,CCOC(=O)/C(C#N)=N/Nc1c(C)n(C)n(-c2ccccc2)c1=O,1
15,Cc1c(N/C=C/C(=O)c2ccc(Cl)cc2)c(=O)n(-c2ccccc2)n1C,1
16,N#C/C(=N\Nc1ccc(Cl)cc1)C(=O)c1ccccc1,0.82
17,Cc1c(NC=C(C#N)C#N)c(=O)n(-c2ccccc2)n1C,0.95
18,Cc1c(NN=C(C#N)C#N)c(=O)n(-c2ccccc2)n1C,0.98
19,O=C(c1cc2c(s1)CCCC2)N1CCN(S(=O)(=O)c2ccccc2C(F)(F)F)CC1,0.91
20,CCC(C)/C(C)=N/NC(=O)c1cn(-c2ccccc2)nc1-c1ccccc1 (stereo not drawn),0.83
21,O=C(O)CC(NC(=O)Cc1ccc([N+](=O)[O-])cc1)c1ccc2c(c1)OCO2 (stereo not drawn),1
22,Cc1ccc(-c2cc3nc(-c4ccccc4)cc(N4CCC5(CC4)OCCO5)n3n2)cc1,0.98
23,O=C(Nc1ccon1)c1cccc(C(F)(F)F)c1,0.98
24,C[C@@H]1Cc2c(O)c(O)cc(O)c2C(=O)O1,1.07
25,COc1c(O)cc2c(c1O)C(=O)CC(c1ccccc1)O2 (stereo not drawn),0.86

row,Compound,fold induction
1,Cc1cc2cc(C(c3nnnn3Cc3ccco3)N3CCCCC3)c(=O)[nH]c2cc1C (stereo not drawn),0.99
2,COc1ccc(OC)c(N2C(=O)CC(Cc3ccc(C)cc3)C2=O)c1 (stereo not drawn),0.84
3,N#C/C(C(=O)N1CCCCC1)=C1\Nc2ccccc2S1,0.81
4,COC1=C(c2ccccc2)C(=O)c2ccccc2C1=O,1.01
5,CC(=O)C1=C(c2ccc(Br)cc2)C(=O)c2ccccc2C1=O,0.86
6,COc1ccc(C/C(O)=C(\C#N)c2nc3ccccc3[nH]2)cc1OC,1.12
7,O=C(CC1(O)C(=O)Nc2ccccc21)c1ccc(-n2cnnn2)cc1 (stereo not drawn),1.11
8,CC1CCCC(NC(=O)c2ccc3c(=O)n(CC4CCCO4)c(=O)[nH]c3c2)C1C (stereo not drawn),1.02
9,CCOC(=O)/C(=C/C=C1\Sc2ccccc2N1CC)C(C)=O,0.99
10,CCC(=O)/C=C1/Sc2ccccc2N1CC,0.79
11,COC(=O)c1ccccc1NC(=O)Cn1ccnc1,1.02
12,O=[N+]([O-])c1ccc(O)c2ncccc12,1.17
13,CCC(=O)NC(c1cccs1)c1ccc2cccnc2c1O (stereo not drawn),0.88
14,CC(C)CC(=O)NC(c1cccs1)c1ccc2cccnc2c1O (stereo not drawn),0.99
15,CC(=O)NC(c1ccco1)c1ccc2cccnc2c1O (stereo not drawn),0.91
16,CCCC(=O)NC(c1ccco1)c1cc(Cl)c2cccnc2c1O (stereo not drawn),0.7
17,CCCC(=O)NC(c1ccco1)c1c(O)ccc2ccccc12 (stereo not drawn),0.99
18,O=C1CNC(=O)N1CC(=O)N1CCCc2ccccc21,1.04
19,COc1ccc(C)cc1S(=O)(=O)Nc1cc(Cl)ccc1Cl,0.94
20,OC(COc1ccc2ccccc2c1)CN1CCN(c2ccc(F)cc2)CC1 (stereo not drawn),0.93
21,COc1ccc(/C=C2\Sc3ccc(C(=O)NCc4cccnc4)cc3N(C)C2=O)cc1OC,1.1
22,c1csc(-c2nnc(N3CCOCC3)c3ccccc23)c1,1.39
23,Cc1c(Nc2ccc(C=O)cc2)c(=O)n(-c2ccccc2)n1C,1.09
24,Clc1ccc(-c2n[nH]c3c2CCC3)cc1Cl,0.777
25,CCC(=O)NNc1ncnc2c1cnn2C,1.06

row,Compound,fold induction
1,CCOc1ccc(Oc2ccc(S(=O)(=O)N3CCOCC3)cc2N)cc1,1.12
2,CCc1nnc(NC(=O)CCC(=O)N2CCN(CCOc3ccc(C)cc3)CC2)s1,0.907
3,Cc1ccc(NC(=S)NNc2ccc([N+](=O)[O-])cc2S(=O)(=O)Nc2ccccc2C(=O)O)cc1C,1.09
4,COc1ccc(NC(=S)NNc2ccc([N+](=O)[O-])cc2S(=O)(=O)Nc2ccc(C)cc2C)cc1,1.25
5,O=C(O)CCc1nn2c3ccccc3nc2n(CCN2CCCCC2)c1=O,1.09
6,COc1cc2c(cc1NC(=O)C(C)OC(=O)/C=C/c1ccc(OC(F)F)cc1)oc1ccccc12 (stereo not drawn),1.12
7,COc1ccc(/C=N/NC(=O)c2cc(C)n(-c3ccccc3)c2C)cc1OC,0.99
8,Cc1cc(/C=N/NC(=O)c2ccccc2F)c(C)n1-c1ccccc1,1.02
9,Cc1ccc(CCCOC(=O)C[N+]2(C)CCOCC2)cc1,1.14
10,Cc1c(S(=O)(=O)N2CCN(C(c3ccccc3)c3ccccc3)CC2)c(=O)n(C)c(=O)n1C,1.25
11,CN1/C(=C\C=O)C(C)(C)c2ccccc21,1.07
12,CN1/C(=C\C=C2/SC(=S)NC2=O)C(C)(C)c2ccccc21,1.04
13,CC(C)n1c(SCC(=O)c2ccc3c(c2)OCCO3)nc2c1c(=O)n(C)c(=O)n2C,1.06
14,O=[N+]([O-])c1ccc(/C=N/Nc2nc(NCc3ccccc3)nc(N3CCOCC3)n2)cc1,1.08
15,O=[N+]([O-])c1cccc(/C=N/Nc2nc(NCc3ccccc3)nc(N3CCOCC3)n2)c1,1.03
16,CCCCN1C(=O)C2C(c3ccc(OC)cc3O)NC(CC(C)C)(C(=O)O)C2C1=O (stereo not drawn),0.99
17,CCCC(=O)NC(c1ccc(OC)c(OC)c1)c1cc(Cl)c2cccnc2c1O (stereo not drawn),1.13
18,CCCC(=O)NC(c1ccc2c(c1)OCO2)c1cc(Cl)c2cccnc2c1O (stereo not drawn),1.12
19,COc1ccc(C(NC(=O)c2cccnc2)c2cc(Cl)c3cccnc3c2O)cc1OC (stereo not drawn),0.98
20,CCCC(=O)NC(c1ccc(OC)cc1)c1ccc2cccnc2c1O (stereo not drawn),0.96
21,O=C(CS(=O)(=O)c1c[nH]c2ccccc12)N1CCCCCC1,1.02
22,CC(=NC1CC1)c1c(-c2ccccc2)[nH]n(-c2nc3ccccc3s2)c1=O,0.93
23,CCCc1cc(=O)n(-c2nc3ccccc3s2)[nH]1,1
24,Cc1ccc(S(=O)(=O)NCC(=O)OCc2ccccc2)cc1,0.97
25,COc1ccc(CN2C(=O)[C@H]3Cc4c([nH]c5ccccc45)C(C)(C)N3C2=O)cc1,0.81

row,Compound,fold induction
1,CCC(=O)NC(/C=C/c1ccccc1)c1cc([N+](=O)[O-])c2cccnc2c1O (stereo not drawn),1.36
2,CC(C)C(=O)NC(c1ccccc1)c1cc([N+](=O)[O-])c2cccnc2c1O (stereo not drawn),0.98
3,O=[N+]([O-])c1cc(Cl)c(O)c2ncccc12,1.15
4,O=[N+]([O-])c1cc(Cl)c2cccnc2c1O,0.89
5,O=C(NNC(=O)c1cccnc1)Nc1cccc(Cl)c1Cl,0.89
6,Cc1cnccc1CN(C)Cc1nc(Cc2ccccc2Cl)no1,0.85
7,CCC1(C(=O)O)NC(c2cccc(OC)c2O)C2C(=O)N(c3ccccc3)C(=O)C21 (stereo not drawn),1.01
8,Cc1cc(C)n2nc(-c3sccc3-n3c(C)ccc3C)cc2n1,1.01
9,COc1ccc(CN2C3CCCC2CC(NC(=O)Nc2cccc(C)c2)C3)cc1 (stereo not drawn),0.96
10,Cc1ccc(C(=O)c2c(C)oc3c2C(=O)C(=O)c2ccccc2-3)cc1,1.18
11,Cc1oc2c(c1C(=O)O)C(=O)c1ccccc1C2=O,1.01
12,C=CCn1c(C)cc(C(=O)COc2ncnc3sccc23)c1C,0.88
13,COc1ccccc1N(CN1C(=O)c2ccccc2C1=O)C(=O)c1cccc(C)c1,0.82
14,O=C(CCCn1nnc2ccccc2c1=O)N[C@H](C(=O)O)c1ccccc1,1.02
15,O=C(O)c1cccc(NC(=S)N/N=C/c2cccc(O)c2)c1,1.03
16,O=C(O)c1cccc(NC(=S)N/N=C/c2cccnc2)c1,0.98
17,COc1c(Cl)cc(Cl)cc1C(=O)n1nc(C)cc1C,0.88
18,CCOC(=O)c1ccc(NNC(=O)CC)c([N+](=O)[O-])c1,1.03
19,CNc1nc2c(c(=O)[nH]c(=O)n2C)n1CCOC,1.02
20,O=C1NC(=O)/C(=C\c2ccc(N3CCOCC3)o2)N1,0.97
21,O=C1NC(=O)/C(=C/c2ccc(N3CCOCC3)o2)N1,1.01
22,COc1ccccc1C(CC(=O)N1CCCC1)c1ccc2c(c1)OCO2 (stereo not drawn),0.99
23,NNC(=O)CCc1c[nH]c2ccccc12,0.93
